Assay outcomes deposited in PubChem by The Scripps Research Institute Molecular Screening Center.
MITF primary – human MITF inhibition, primary screen; AlphaScreen MITF homodimerization, bead proximity signal; inhibition, % at 2.6 µM; 650,000 tested, 0.91% active; in the data active means inhibition above about 50%
GPR151 activ – activators of human GPR151. Q8TDV0. PathHunter beta-arrestin GPR151 cells, luminescence. activation, % at 11.2 µM. 650,000 tested, 1% active. AID 1508602; in the data active means activation above about 4.9%
TEAD-YAP block – TEAD-YAP interaction inhibition; HEK-TIYL cells, TEAD-Gal4/YAP UAS-luciferase luminescence; inhibition, % at 9.12 µM; 640,000 tested, 1.4% active; in the data active means inhibition above about 32%
FBW7 act – activators of human E3 ligase FBW7. Q969H0. AlphaScreen FBW7–phospho-cyclin E peptide binding, activator screen. normalized activity (activation), % at 26.1 µM. 650,000 tested, 0.13% active; in the data active means normalized activity above about 1.9%;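 further: purified mutant Fbw7 with reduced substrate affinity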
Target sequence (Q969H0 whole entry, looked up): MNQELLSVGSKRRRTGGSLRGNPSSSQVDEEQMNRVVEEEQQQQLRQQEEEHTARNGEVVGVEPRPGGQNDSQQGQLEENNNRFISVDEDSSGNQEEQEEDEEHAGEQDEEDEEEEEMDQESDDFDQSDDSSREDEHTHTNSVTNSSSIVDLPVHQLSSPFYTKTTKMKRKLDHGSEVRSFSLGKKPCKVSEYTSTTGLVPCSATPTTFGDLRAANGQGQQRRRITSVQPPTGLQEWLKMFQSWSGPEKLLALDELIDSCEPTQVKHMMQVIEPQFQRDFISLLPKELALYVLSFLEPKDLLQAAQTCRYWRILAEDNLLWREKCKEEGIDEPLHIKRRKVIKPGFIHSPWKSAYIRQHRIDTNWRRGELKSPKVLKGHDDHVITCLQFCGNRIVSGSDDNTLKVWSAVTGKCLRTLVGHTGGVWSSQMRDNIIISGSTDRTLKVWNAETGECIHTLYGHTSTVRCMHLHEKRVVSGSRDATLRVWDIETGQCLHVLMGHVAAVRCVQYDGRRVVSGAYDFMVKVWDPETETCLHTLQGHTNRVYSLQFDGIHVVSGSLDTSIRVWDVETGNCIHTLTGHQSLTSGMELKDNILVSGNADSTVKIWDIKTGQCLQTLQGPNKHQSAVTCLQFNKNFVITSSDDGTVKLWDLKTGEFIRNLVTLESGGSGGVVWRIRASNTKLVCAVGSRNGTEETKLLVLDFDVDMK
Large screens that a line does not name were inactive; ! = not active in a repeat. Sampled rows, rich in hits. Any-hit rate of the full collection: about 3.4%.

COc1ccc(C2=NN(C(=O)c3cc(OC)c(OC)c(OC)c3)C(c3ccccc3OC)C2)cc1OC (configuration not stated)	TEAD-YAP block 35
CCCn1c(C)cc(/C=C(\C#N)C(=O)OCC(=O)Nc2ccc([N+](=O)[O-])cc2C#N)c1C	none
CNC(=O)N(C)C(=O)Nc1ccccc1F	none
O=C(CSc1nnc(-c2cccnc2)n1Cc1ccco1)c1ccc(F)cc1	none
CCOC(=O)c1c(C)[nH]c(C(=O)N/N=C\c2cccc(OC)c2)c1C	TEAD-YAP block 45.7
COc1ccc2cc(CN(Cc3ccco3)C(=O)Nc3ccccc3OC)c(=O)[nH]c2c1	TEAD-YAP block 54
c1cncc(Nc2nc(NC3CC3)c3ncn(-c4ccsc4)c3n2)c1	none
CCOC(=O)Cn1cc(/C=C2/C(=O)NC(=S)N(Cc3ccco3)C2=O)c2ccccc21	MITF primary 64
CC1=C(C(=O)OCc2ccccc2)C(c2cccc([N+](=O)[O-])c2)C2=C(CC(c3ccccc3)CC2=O)N1 (configuration not stated)	TEAD-YAP block 56.0
O=C1N(CN2CCN(Cc3ccccc3)CC2)c2ccccc2C12OCCO2	none
O=C(O)CCCCCN1C(=O)/C(=C\c2ccccn2)SC1=S	FBW7 act 1.9
COc1ccc(-c2nnc(SCC(=O)NCc3ccccc3)nc2-c2ccc(OC)c(OC)c2)cc1OC	TEAD-YAP block 47
Cc1cc2c(cc1C)C(c1ccccc1OC(C)C)CC(=O)N2 (configuration not stated)	TEAD-YAP block 55.2
COc1ccc(/C=C2\SC(=O)N(CO)C2=O)c(OC)c1	none
O=C(CSc1ccc(-c2ccccn2)nn1)Nc1ccc(Br)cc1	none
CCOC(=O)c1c(NC(N)=S)sc2c1CCCC2	none
COc1cccc(NC(=O)c2ccc(NC(=O)C(C)(C)C)cc2)c1	none
CC(=O)NC1=NN(C(C)=O)C(C)(c2ccccc2)S1 (configuration not stated)	TEAD-YAP block 61
CCCNC(=O)CCc1nc(-c2ccccc2Cl)no1	none
COc1ccc(-c2cc(=O)c3c(O)cc(O)cc3o2)cc1	TEAD-YAP block 52.6!
O=C1CCCC2=C1C(c1cn[nH]c1-c1ccc(F)cc1)C1=C(CCCC1=O)O2	TEAD-YAP block 49
O=C(O)c1cc(N2C(=O)/C(=C\c3ccco3)SC2=S)ccc1O	MITF primary 81.2
O=C(c1c[nH]c2ccc(S(=O)(=O)N3CCCCC3c3cccnc3)cc2c1=O)N1CCOCC1 (configuration not stated)	none
Cc1ccsc1/C=N/Nc1ccc(C(=O)O)cc1	TEAD-YAP block 49.1
N[C@H](Cc1ccc(Cl)cc1)c1nc2ccc(-c3cn[nH]c3)cc2c(=O)[nH]1	TEAD-YAP block 94
Cc1ccc(Nc2nc(-c3c(C)nc4ncccn34)cs2)c(C)c1	TEAD-YAP block 51.9
COc1ccccc1NC(=O)CN(c1ccccc1OC)S(C)(=O)=O	none
O=C1CN(Cc2ccccc2)c2ccccc2N1	TEAD-YAP block 96
Cc1ccc(CNC(=O)CSc2cn(CC(=O)N3CCCCCC3)c3ccccc23)cc1	none
Cc1ccnc(NC(=O)CSc2nnc3c4ccccc4n(CCc4ccccc4)c3n2)c1	TEAD-YAP block 35
CC(C(=O)N/N=C/c1cc([N+](=O)[O-])ccc1O)n1nnc2ccccc21 (configuration not stated)	MITF primary 86
CN1CCN(NC(=S)Nc2cccc(F)c2)CC1	none
CC(=O)Nc1cccc(-c2cnc3c(NCc4ccco4)nccn23)c1	TEAD-YAP block 47, FBW7 act 2.3
Cc1ccnc(Nc2nc(-c3ccccn3)cs2)c1	MITF primary 103, TEAD-YAP block 73
CC12CN(CO)CC(C)(CN(Cc3ccccc3)C1)C2=O	FBW7 act 2.6
CC(C)c1cc(CNC(=O)c2cc(COc3cccc4cnccc34)on2)on1	none
Cc1cc(/C=C2\C(=O)NC(=O)N(Cc3ccco3)C2=O)c(C)n1C1CC1	MITF primary 62
Cc1ccccc1NC(=S)NCC(c1cccnc1)N1CCOCC1 (configuration not stated)	none
O=C(Oc1ccccc1NC1=NS(=O)(=O)c2ccccc21)c1ccccc1Cl	TEAD-YAP block 60
O=C(c1cccc(S(=O)(=O)N2CCCC2)c1)c1cccc(S(=O)(=O)N2CCCC2)c1	TEAD-YAP block 33.2
Cc1nn(-c2ccccc2)c(N2CCCCC2)c1/C=N/Nc1ccccn1	TEAD-YAP block 61
COc1cc(Br)c(Nc2nc(-c3sc(NC(=O)c4ccccc4)nc3C)cs2)c(Br)c1	TEAD-YAP block 42
CN=c1scc(C)n1/N=C/c1ccc2c(c1)OCO2	none
COc1ccc(C2CC(=O)C3=C(C2)NC(C)=C(C(=O)OC2CCCCC2)C3c2ccc(Br)cc2)cc1 (configuration not stated)	none
COc1ccc(Cl)cc1NC(=O)c1sc2ncn(CC(=O)Nc3cccc(C(F)(F)F)c3)c(=O)c2c1C	none
C/C(=N\NC(=O)c1cc(C)nc2ccccc12)c1ccccc1O	TEAD-YAP block 53
COc1ccccc1NC(=O)c1ccc(SCC(=O)N2CCC3(CC2)OCCO3)c([N+](=O)[O-])c1	TEAD-YAP block 38
CCc1nnc2sc(-c3ccc(NC(=O)COc4ccc(OC)cc4)cc3)nn12	none
CC1(C)C(=O)C2(CCCCC2)C(=O)OC1c1ccc(F)cc1 (configuration not stated)	none
O=C(CSc1ccc([N+](=O)[O-])cn1)Nc1ccc(Oc2ccccc2)cc1	none
Nc1ccnc(NCc2ccccc2)c1	TEAD-YAP block 32
O=C1Nc2ccccc2/C1=N/n1c(-c2ccccc2)nc2ccccc2c1=O	TEAD-YAP block 32
Cc1nc(C#N)c(N/N=C/c2ccc(N(C)C)cc2)o1	TEAD-YAP block 33
COc1ccc(CC2(CO)CCN(Cc3cccnc3)CC2)cc1	none
COc1ccc(CC(=O)N2CCC3(CC2)OCc2cccc(OC)c2O3)cc1OC	TEAD-YAP block 65
Cc1ccc(C(=O)CCC(=O)Nc2cc(C)[nH]n2)cc1	none
COc1cc([N+](=O)[O-])cc(/C=N/NC(=O)c2ccccc2O)c1O	MITF primary 79
COc1cc(C)c(/C=C2/NC(=O)NC2=O)cc1C(C)C	TEAD-YAP block 44
CC(C)n1cnc2c(NCc3ccccc3)nc(-c3ccc(C(N)=O)cc3)nc21	none
Cc1nn(-c2ccccc2)c(C)c1/C=N/Nc1cccc(C(=O)O)c1	TEAD-YAP block 42.5
c1cnc2c(-c3cnc4c(Nc5ccc6[nH]ccc6c5)nccn34)cccc2c1	TEAD-YAP block 55
O=C(N/N=C/c1c2ccccc2cc2ccccc12)C(=O)Nc1ccccc1F	none
NC(=O)c1ccc(Nc2cc(-c3ccccc3)ccn2)cc1	none
CCOc1cc(CN2CCN(Cc3cccc(OC)c3OC)CC2)ccc1OC	none
CN1CCN(Cc2cccc(Oc3ccccc3)c2)CC1	none
